Data on 38 compounds can be found in PubChem BioAssay AID651791 (National Center for Advancing Translational Sciences (NCATS), 2012).

Results filed as inconclusive are left out. Activity calls are given as the source filed them. The call rests on the fitted dose curve; in most records, active means well fitted inhibition curve with a large enough effect; inconclusive means small, poorly fitted or top-dose-only effect; inactive means no such curve, though single readings can be large or run the other way.
Potency means the concentration at half of the fitted maximal effect.

This test is described as follows: InCell qHTS Assay for Inhibitors of the mTORC1 Signaling Pathway in MEF (Tsc2-/-, p53-/-) Cells: Hit Validation.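 Further: phospho-S6 Ser235/236 signal normalized to propidium iodide cell count per well; nearly all actives have a fitted effect of over 75% in size.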 The conditions noted are these: phospho-rpS6 immunofluorescence, 24 h; activity change, negative = inhibition: at 38.3 µM (top of the series).
On to `COc1ccc(S(=O)(=O)N(CCc2ccccc2)CC(=O)Nc2cccc(OC)c2)cc1`, for which the activity change, negative = inhibition was -100%.
Turning to `O=C(Cn1c(=O)n(Cc2ccc3c(c2)OCO3)c(=O)c2ccc(C(=O)NC3CCCCC3)cc21)Nc1ccccc1F`, the Potency is 5.21 µM (active).
Consider `COc1ccc2nc(NC(=O)c3nc(S(=O)(=O)Cc4ccccc4F)ncc3Cl)sc2c1`, for which the Potency is 2.33 µM (active).
As to `Cc1ccccc1NC(=O)c1sc2nc3c(cc2c1N)CCCC3`, the activity change, negative = inhibition is -100%.
On the same count and under the same terms, the value for `Cc1cccc(CSCCNC(=O)CN(c2ccccc2)S(=O)(=O)N(C)C)c1` was -100%; that for `COc1ccc(-c2n[nH]c3c2C(c2ccc(O)cc2)N(c2ccc(Br)cc2)C3=O)cc1` (stereo not drawn) was -100%; that for `COc1ccc(S(=O)(=O)NCCc2csc3nc(-c4ccc(Cl)cc4)nn23)cc1C` was -100%.
Still for that read-out and setting: the same measure for `CCOc1ccc(S(=O)(=O)N(C(C)=O)c2ccc3oc(C)c(C(=O)OC)c3c2)cc1`: -100%; for `CCN(c1ccccc1)S(=O)(=O)c1cc(C(=O)Nc2ccc(Br)cc2)ccc1F`: -100%.
On to `Cc1cccc(NC(=O)c2sc3nc4c(cc3c2N)CCCCCC4)c1C`, for which the activity change, negative = inhibition is -11%.
As for `COc1ccc2c(CNCCc3cccs3)c(C(=O)O)n(Cc3ccc(F)cc3Cl)c2c1`, the activity change, negative = inhibition is -100%.
For the compound `CC(=O)Nc1ccc(NC(=O)c2nc(S(=O)(=O)Cc3ccc(F)cc3)ncc2Cl)cc1`, the Potency is 3.29 µM (active).
On to `CCN(Cc1nc(-c2ccc(OC)cc2)oc1C)S(=O)(=O)c1ccc(Cl)cc1`, for which the activity change, negative = inhibition is -100%.
In the case of `CCCS(=O)(=O)c1ncc(Cl)c(C(=O)Nc2c(C(=O)Nc3ccccc3)oc3ccccc23)n1`, the Potency was 2.33 µM (active).
`O=C(Nc1cccc(NC(=O)c2ccccc2Cl)c1)c1cccc(Br)c1`: the activity change, negative = inhibition was -100%.
Still for that read-out and setting: the same measure for `COc1ccc(C(F)(F)F)cc1NC(=O)c1sc2nc(-c3cccs3)ccc2c1N`: -11%.
On the same count and under the same terms, the value for `O=C(NCCN1CCN(c2cccc(Cl)c2)CC1)Nc1ccccc1C(F)(F)F` was -100%.
Still for that read-out and setting: the same measure for `Cc1cccc(NS(=O)(=O)c2ccc3[nH]c4c(c3c2)CCCCCC4)c1`: -100%; for `Cc1nn(CC(=O)NCc2ccccc2Cl)c(=O)c2cccn12`: -100%.
Turning to `Cc1cccc(NC(c2cccc(Cl)c2)c2ccc3cccnc3c2O)n1` (stereo not drawn), the activity change, negative = inhibition is -100%.
The same measure, in the same setting: the value for `COc1ccc(N2CC(c3nc(-c4cc(OC)c(OC)c(OC)c4)no3)CC2=O)cc1Cl` (stereo not drawn) was -100%; that for `CCC1=Nc2cc(C(=O)NC3CCC(C)CC3)ccc2Sc2ccc(C)cc21` (stereo not drawn) was -100%.
Take `COCCCNC(=O)c1cc2c(=O)oc3ccc(C)cc3c2s1`: the activity change, negative = inhibition was -100%.
Take `CC(C)(C)c1ccc(-c2nc(S(=O)(=O)c3ccccc3)c(N3CCOCC3)o2)cc1`: the activity change, negative = inhibition was -100%.
Regarding `O=C(CC(NCc1cccnc1)C(=O)O)Nc1ccc(O)cc1` (stereo not drawn), the activity change, negative = inhibition was -100%.
As for `Cn1nnnc1SCCCNCc1ccccc1OCc1ccc(Cl)cc1`, the activity change, negative = inhibition was -12.8%.
On to `COc1cccc(C(=O)CC2(O)C(=O)N(Cc3ccccc3)c3ccccc32)c1` (stereo not drawn), for which the activity change, negative = inhibition was -100%.
Still for that read-out and setting: the value for `CCOc1cc(CNCCSc2nnnn2C)cc(Cl)c1OCc1ccc(Cl)cc1` was -100%; that for `CCN(CC)Cc1c(NC(=O)c2ccc(OC)cc2)sc2c1CCCC2` was 1.72%.
On to `CCCCS(=O)(=O)c1oc(-c2cccs2)nc1S(=O)(=O)c1ccc(F)cc1`, for which the Potency was 3.29 µM (active).
For `COc1cc(Cl)c(C)cc1NC(c1ccccc1)c1nnc(-c2ccccc2Cl)o1` (stereo not drawn), the activity change, negative = inhibition is -100%.
Still for that read-out and setting: the same measure for `Cc1cc(NCc2ccc(Cl)cc2)n2cnnc2n1`: -100%.
Take `COc1ccc(Cl)cc1NC(=O)CCCS(=O)(=O)c1nc(-c2ccc(OC)c(OC)c2)cc(C(F)(F)F)n1`: the Potency is 14.7 µM (active).
For the compound `Cc1cccc(Cn2cc(C(=O)Nc3ccc(F)c(C(F)(F)F)c3)ccc2=O)c1`, the activity change, negative = inhibition was -100%.
Still for that read-out and setting: the same measure for `Cc1ccc(O)c(C(CC(=O)NCC2(c3ccccc3)CCCC2)c2ccccc2)c1` (stereo not drawn): -100%; for `Oc1ccc(NCc2ccc(OCc3ccccc3Cl)cc2)cc1`: -100%.
The same measure, in the same setting: the same measure for `COc1ccc(Nc2cc(C)nc(-n3nc(C)cc3C)n2)cc1Cl`: -100%; for `CCOc1c(Br)cc(C2CC(=O)Nc3cc4c(cc32)OCO4)cc1OC` (stereo not drawn): -100%.
